Laboratory results from PubChem BioAssay AID1159580 (chemical genetic matrix, 2015).
Among all 5,500 compounds or so, about 2,000 (36%) were called active. About 18% were inconclusive and are not listed. Cut-off read from the data, not from the text of the source: active = normalized growth mostly below about 0.91 (no sharp cut-off); inconclusive = no clear call, values can overlap the other calls; inactive = mostly above about 0.92. This is one part of the list.

Experiment: chemical genetic growth profiling, strain panel (AID 1159580);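 note: tested at 20 µM; growth read once vehicle control cultures reached saturation at 30 °C; 1 = growth at the plate median or of vehicle wells; lower values mean less growth of the strain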
Conditions: S. cerevisiae deletion strains, growth OD

Measured: normalized growth

COc1ccc(CN2CSC(=S)N(Cc3ccc(OC)cc3)C2)cc1
inactive: locus YAR019C, strain CDC15, active compounds read low 0.952 | locus YBL105C, strain PKC1, active compounds read low 0.98 | locus YBR135W, strain CKS1, active compounds read low 0.972 | locus YBR136W, strain MEC1, active compounds read low 0.968 | locus YBR160W, strain CDC28, active compounds read low 0.974 | locus YDL017W, strain CDC7, active compounds read low 0.981 | locus YDL028C, strain MPS1, active compounds read low 0.951 | locus YDL101C, strain DUN1, active compounds read low 0.992 | locus YDL108W, strain KIN28, active compounds read low 0.955 | locus YDL132W, strain cdc53, active compounds read low 0.966 | locus YDL214C, strain PRR2, active compounds read low 0.937 | locus YDR052C, strain DBF4, active compounds read low 0.975 | locus YDR054C, strain cdc34, active compounds read low 0.961 | locus YDR226W, strain ADK1, active compounds read low 0.961 | locus YDR477W, strain SNF1, active compounds read low 0.958 | locus YER123W, strain YCK3, active compounds read low 0.891 | locus YER133W, strain GLC7, active compounds read low 0.946 | locus YFL009W, strain cdc4, active compounds read low 0.957 | locus YFL029C, strain CAK1, active compounds read low 0.95 | locus YFR003C, strain YPI1, active compounds read low 0.967 | locus YFR019W, strain FAB1, active compounds read low 0.961 | locus YFR028C, strain CDC14, active compounds read low 0.957 | locus YGR040W, strain KSS1, active compounds read low 0.947 | locus YGR052W, strain FMP48, active compounds read low 0.996 | locus YGR092W, strain DBF2, active compounds read low 0.864 | locus YHR030C, strain SLT2, active compounds read low 0.97 | locus YHR079C, strain IRE1, active compounds read low 0.908 | locus YHR082C, strain KSP1, active compounds read low 0.999 | locus YHR205W, strain SCH9, active compounds read low 0.891 | locus YIL147C, strain SLN1, active compounds read low 0.95 | locus YJL095W, strain BCK1, active compounds read low 0.981 | locus YJL128C, strain PBS2, active compounds read low 0.952 | locus YJL157C, strain FAR1, active compounds read low 0.954 | locus YJR016C, strain ILV3, active compounds read low 0.965 | locus YJR066W, strain TOR1 (second series), active compounds read low 0.94 | locus YJR066W, strain TOR1, active compounds read low 0.998 | locus YKL048C, strain ELM1, active compounds read low 0.958 | locus YKL067W, strain YNK1, active compounds read low 0.954 | locus YKL101W, strain HSL1, active compounds read low 0.94 | locus YKL193C, strain SDS22, active compounds read low 0.964 | locus YKL203C, strain TOR2, active compounds read low 0.989 | locus YLR113W, strain HOG1, active compounds read low 0.91 | locus YLR133W, strain CKI1, active compounds read low 0.961 | locus YLR403W, strain SFP1, active compounds read low 0.927 | locus YML070W, strain DAK1, active compounds read low 0.935 | locus YMR001C, strain CDC5, active compounds read low 0.978 | locus YMR205C, strain PFK2 (second series), active compounds read low 0.945 | locus YMR277W, strain FCP1, active compounds read low 0.97 | locus YNL006W, strain LST8, active compounds read low 0.945 | locus YNL020C, strain ARK1, active compounds read low 0.94 | locus YNL161W, strain CBK1, active compounds read low 0.987 | locus YNL183C, strain NPR1, active compounds read low 0.951 | locus YNL207W, strain RIO2, active compounds read low 0.964 | locus YNL222W, strain SSU72, active compounds read low 0.966 | locus YNL307C, strain MCK1 (second series), active compounds read low 0.905 | locus YOL078W, strain AVO1, active compounds read low 0.967 | locus YOL136C, strain PFK27, active compounds read low 0.956 | locus YOR061W, strain CKA2, active compounds read low 0.939 | locus YOR119C, strain RIO1, active compounds read low 0.985 | locus YOR231W, strain MKK1, active compounds read low 0.937 | locus YOR329C, strain SCD5, active compounds read low 0.979 | locus YPL031C, strain PHO85, active compounds read low 0.95 | locus YPL153C, strain RAD53, active compounds read low 0.931 | locus YPL204W, strain HRR25, active compounds read low 0.931 | locus YPL209C, strain IPL1, active compounds read low 0.966 | locus YPL256C, strain CLN2, active compounds read low 0.953 | locus YPR025C, strain CCL1, active compounds read low 0.98 | locus YPR106W, strain ISR1, active compounds read low 0.983 | locus YPR111W, strain DBF20, active compounds read low 0.979 | strain NNK1, active compounds read low 0.984 | strain TSCII, active compounds read low 0.964
